# Assay results published in PubChem BioAssay AID2732 (Emory University Molecular Libraries Screening Center, 2010).
# Screen size: about 220,000 compounds; about 8,200 (3.7%) were called active. The sample holds actives, similar compounds and a random draw of the others, so the mix is not that of the screen.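 Rule for the calls: active = compounds that reduced the stress-induced luciferase reporter signal by more than about 70% of percent inhibition (limit read from the data); inactive = the rest.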
# Assay: inhibitors of CHOP promoter induction, primary screen, cell-based, unfolded protein response, luciferase reporter (AID 2732);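 note: 0% = tunicamycin plus vehicle and 100% = wells without tunicamycin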
# Details: CHO-K1 CHOP-promoter luciferase, tunicamycin-induced, 15-18 h; at 10 µM; active compounds read high
row,SMILES,inhibition
1,COc1ccccc1CNC(=O)Cn1c(=O)oc2cc(Cl)ccc21,4.18% (inactive)
2,O=C(CCCl)Nc1ccc(S(=O)(=O)NCc2ccco2)cc1,-12.6% (inactive)
3,CC(NCc1ccccc1OC1CCCC1)c1ccccc1 (stereo unspecified),11.4% (inactive)
4,COc1ccccc1C1CCN(C(=S)Nc2ccc(Br)cc2)CC1,26.5% (inactive)
5,O=c1c2ccccc2c(-c2ccc(Br)cc2)nn1Cc1ccccc1,36.9% (inactive)
6,CCOC(=O)C1=C(C)N=C2c3ccccc3C(=O)C2C1c1ccc(Br)cc1 (stereo unspecified),93.1% (active)
7,COc1ccc(CCNC(=O)C(Sc2ccccn2)c2ccccc2)cc1OC (stereo unspecified),6.29% (inactive)
8,CC(NS(=O)(=O)c1ccccc1)c1n[nH]c(=S)n1-c1ccccc1 (stereo unspecified),19.4% (inactive)
9,O=C1N(c2ccccc2)C(=Nc2ccccc2)SC12CC2,-17.1% (inactive)
10,CCN1C(=O)/C(=C\N2CCN(c3ccccc3)CC2)SC1=S,23.4% (inactive)
11,COC(=O)[C@H](Cc1ccccc1)NC(=O)Nc1ccc(OC)cc1,4.48% (inactive)
12,C/C(=N\N)c1c(-c2ccccc2)c2cc(Br)ccc2[nH]c1=O,-1.78% (inactive)
13,CCn1nc(C)c(NC(=O)/C=C/c2ccc(OC)c(COc3ccc(Br)cc3)c2)c1C,86.6% (active)
14,CCN(CC)CCC(c1ccc2c(c1)OCO2)c1c(OC)cc(OC)c2c(-c3ccccc3)cc(=O)oc12 (stereo unspecified),-37.9% (inactive)
15,COc1ccccc1-n1c(-c2cc(-c3ccco3)[nH]n2)n[nH]c1=S,-7.77% (inactive)
16,O=C(NCCCn1ccnc1)C(=O)NCC1OCCN1S(=O)(=O)c1cc(F)ccc1F (stereo unspecified),19.4% (inactive)
17,Cc1nnc(SCc2ccc(C(=O)c3ccc(Cl)cc3)o2)n1-c1ccccc1,24.9% (inactive)
18,CCNS(=O)(=O)c1ccc(NC(=O)Nc2cccc(OC)c2)cc1,-10.9% (inactive)
19,Cc1cccc(NC(=O)c2cccc(C(F)(F)F)c2)c1,2.04% (inactive)
20,OCCCNc1nccc(-c2cc(Nc3cccc(Cl)c3)ncn2)n1,103% (active)
21,CC12CCC(C(=O)N3CCN(c4ncccn4)CC3)(c3nc4ccccc4nc31)C2(C)C (stereo unspecified),81.3% (active)
22,NC(=O)[C@H]1CC2(CC(c3cccc(NC(=O)[C@H]4CCC(=O)N4)c3)=NO2)CN1C(=O)c1ccccc1C(=O)c1ccccc1 (stereo partly specified),-11.9% (inactive)
23,N#Cc1ccc(C(=O)Nc2cccc3cccnc23)c(F)c1,-2.37% (inactive)
24,Cc1ccc(NC(=O)Nc2ccccc2)c(Br)c1,38.2% (inactive)

row,SMILES,inhibition
1,Cc1ccc(C(=O)NC(=S)Nc2ccc3[nH]c(=O)[nH]c3c2)cc1C,1.63% (inactive)
2,Cc1ccc2c(c1)C(c1ccccc1)N(C(=O)c1ccc(S(=O)(=O)N3CCOCC3)cc1)CC(=O)N2 (stereo unspecified),18% (inactive)
3,CCC(=O)/C=C1\Sc2ccccc2N1CC,14.1% (inactive)
4,Cc1nc2cccnc2nc1C,-3.08% (inactive)
5,C(=N\Nc1ccc2ccccc2n1)/c1ccc2c(c1)OCO2,71% (active)
6,Cc1ccc(C)c2c1cc(C)c1nnc(SCC(=O)Nc3cccc(C(=O)O)c3)n12,-9.73% (inactive)
7,COc1ccc(C(C)=O)cc1COc1ccc(Cl)c(C)c1,5.12% (inactive)
8,COc1c(N2CCN(C(=S)Nc3ccccc3F)C(C)C2)c(F)cc2c(=O)c(C(=O)O)cn(C3CC3)c12 (stereo unspecified),2.97% (inactive)
9,O=C(NCc1ccc(F)cc1)C1CCC(CNc2c(N3CCOCC3)c(=O)c2=O)CC1 (stereo unspecified),-4.35% (inactive)
10,Cc1ccc(N/C(N)=N/c2nc(C(F)(F)F)cc(C(F)(F)F)n2)cc1,92.5% (active)
11,CCOC(=O)C1=C(O)CSC1=Nc1cccc(Cl)c1,12.7% (inactive)
12,O=C(O)C1CCN(C(=O)c2cc(F)cc3c2OCOC3)CC1,12.2% (inactive)
13,N#CNC1=NCN(CCc2ccccc2)CN1,-32.6% (inactive)
14,Cc1nc(C(=O)Nc2ccc(Cl)cc2)sc1C1(C)CC(c2ccccc2)=NO1 (stereo unspecified),19.7% (inactive)
15,Cc1ccc(-c2nn(C(C)(C)C)c3ncnc(N)c23)cc1,76.5% (active)
16,Cc1cccc(NC(=O)Nc2cccc(Oc3c(F)c(F)c(F)c(F)c3F)c2)c1,97.1% (active)
17,S=C(NCc1cccnc1)Nc1ccc(Cl)cc1Cl,2.87% (inactive)
18,O=C(Nc1ccc2c(c1)C(=O)OC2)Nc1cccc2ccccc12,90.2% (active)
19,CCN(CC)CC(=O)c1c[nH]c2ccc(OC)cc12,-4.19% (inactive)
20,COc1ccc2cc1Oc1ccc(cc1)C[C@H]1c3cc(c(OC)cc3CCN1C)Oc1c(O)c(OC)cc3c1[C@H](C2)N(C)CC3,-41.5% (inactive)
21,Cc1ccc(S(=O)(=O)/N=C(/NC(=S)Nc2c(C)n(C)n(-c3ccccc3)c2=O)c2ccccc2)cc1,5.21% (inactive)
22,CC(C)(C)c1nnc(NC(=O)C2c3ccccc3Oc3ccccc32)s1,45.8% (inactive)
23,Cc1cc(=O)[nH]c(SCC(=O)Nc2ccc(Br)cc2)n1,28.6% (inactive)
24,Cc1cnc(C(=O)OCC(=O)NCCCc2ccccc2)cn1,4.94% (inactive)

row,SMILES,inhibition
1,Cc1nnc(C)c2c(C)n(N)c(C)c12,13.9% (inactive)
2,CC(C)=C1SC(N2CCN(c3ccc(C)c(Cl)c3)CC2)=NC1=O,23.3% (inactive)
3,Cc1cc(NC(=O)CSc2nc3c(cc2C#N)CCCCC3)no1,-14.1% (inactive)
4,CCOc1ccc(/C(O)=C2\C(=O)C(=O)N(c3ccc(OC)cc3)C2c2ccccc2[N+](=O)[O-])cc1 (stereo unspecified),-9.44% (inactive)
5,Cc1ccc(C(=O)NNc2ncnc3ccccc23)cc1,3.67% (inactive)
6,c1ccc(-c2noc(-c3cccs3)n2)nc1,22.5% (inactive)
7,Cc1ccc(N2NC(=O)/C(=C/C=C/c3ccco3)C2=O)cc1C,5.23% (inactive)
8,O=C(CCl)Nc1ccc(Sc2ccc(NC(=O)CCl)cc2)cc1,106% (active)
9,CCCCSc1nc2c(c(=O)n1CC)SC(C)C2 (stereo unspecified),97.1% (active)
10,CN(c1ccc2nc3ccccc3c(=O)n2n1)C1CCCCC1,84.1% (active)
11,COC(=O)C1=C(C)N(C)C(=S)NC1c1ccccc1 (stereo unspecified),-6.17% (inactive)
12,COCCOC(=O)C1=C(C)N=c2s/c(=C\c3cccs3)c(=O)n2C1c1cccs1 (stereo unspecified),4.98% (inactive)
13,CCOc1ccc(Cn2c(SCCCCC#N)nc3c2c(=O)n(C)c(=O)n3C)cc1OCC,17.3% (inactive)
14,S=c1[nH]nc(-c2ccco2)n1/N=C/c1ccccc1,13.8% (inactive)
15,Cn1c(=O)c2c(nc(NCCc3ccccc3)n2Cc2ccccc2)n(C)c1=O,61.2% (inactive)
16,CS(=O)(=O)c1ccc(Cl)c(NC(=O)Nc2ccccc2)c1,2.73% (inactive)
17,CC(Oc1ccc(Cl)cc1)C(=O)OCC(=O)Nc1ncc(Cl)cc1Cl (stereo unspecified),2.69% (inactive)
18,CCN1CCC2(CC1)N=C(c1ccc(F)cc1)C(=S)N2C(=O)c1ccc(C)cc1,95.4% (active)
19,Cc1nc2ccccc2cc1OCc1ccc(F)cc1,74.8% (active)
20,CN(C(=O)CCn1c(=S)oc2ccccc21)C1CCCCC1,4.79% (inactive)
21,CSC1=NCCN1C(=O)Cc1cccc2ccccc12,13.7% (inactive)
22,CCOc1ccccc1C(=O)NCCCn1ccnc1,-4.75% (inactive)
23,CC(C)(C)Oc1ncc(Br)c(OC(C)(C)C)n1,23.2% (inactive)
24,CCOC(=O)CSc1nc(C)c(Oc2ccc(Cl)cc2Cl)c(=O)[nH]1,10.4% (inactive)

row,SMILES,inhibition
1,CCOC(=O)CC1C(=O)NCCN1c1nc2c(C)cccn2c(=O)c1/C=C1\SC(=S)N(C(C)CC)C1=O (stereo unspecified),5.91% (inactive)
2,Cc1ccsc1/C=N/Nc1ccc(Cl)nn1,65.5% (inactive)
3,C=CCSc1nnc(NC(=O)c2ccc(NC(C)=O)cc2)s1,6.97% (inactive)
4,Cc1ccccc1NC(=O)Cc1nnc(SCC(=O)N2CCN(c3ccccc3)CC2)n1C,26.1% (inactive)
5,C=C1CCN([C@H](C(=O)NCc2cc(OC)c(OC)c(OC)c2)C(C)C)S(=O)(=O)c2ccccc21,-3.31% (inactive)
6,CCc1ccccc1NC(=O)CSc1nnc(CCNC(=O)OC(C)(C)C)o1,15.9% (inactive)
7,Cc1cc(NC(=O)CN2CCCC(C)C2)n(-c2nc3ccccc3s2)n1 (stereo unspecified),52.1% (inactive)
8,Cc1ccc(S/C(=N\S(=O)(=O)c2ccc(Cl)cc2)c2ccccc2)cc1,85.7% (active)
9,COc1ccc(C2c3ccc(O)cc3Oc3ncn(CCCO)c(=N)c32)cc1OC (stereo unspecified),11.6% (inactive)
10,Cc1cc(C(F)(F)F)nn1-c1nc(-c2ccco2)cc(C(F)(F)F)n1,30.6% (inactive)
11,Cc1ccccc1-c1nnn(CC(=O)c2ccc(S(=O)(=O)N3CCCC3)cc2)n1,76% (active)
12,COc1ccccc1-n1c(SCC(=O)O)nc2sc3c(c2c1=O)CCC3,8.81% (inactive)
13,Cc1ccc(C2=Nc3c(ccc4ccccc34)C(c3ccncc3)=NN2)cc1,64.5% (inactive)
14,COC(=O)c1cccc(NS(C)(=O)=O)c1,27.4% (inactive)
15,O=C(Cc1ccccc1)N/N=C/c1ccc(Cl)cc1Cl,-13.9% (inactive)
16,O=C(Oc1ccccc1)c1ccc2nccnc2c1,-6.68% (inactive)
17,CC(Sc1nc2ccccc2c(=O)n1Cc1ccco1)C(=O)c1ccccc1 (stereo unspecified),16.2% (inactive)
18,c1ccc2c(NC3C4CC5CC(C4)CC3C5)nc(N3CCOCC3)nc2c1 (stereo unspecified),83.1% (active)
19,CCNC(=S)N1CCN(CCN=CC2=C(O)CC(C)(C)CC2=O)CC1,13% (inactive)
20,CC(C)(C)c1cc(C(=O)NN)n(Cc2ccc(Cl)cc2Cl)n1,-7.9% (inactive)
21,O=[N+]([O-])c1cccc(Nc2c3ccccc3nc3ccccc23)c1,47.9% (inactive)
22,Cc1cccc(N2CCN(C(=O)c3ccccc3NC(=O)C3CCCCC3C(=O)O)CC2)c1 (stereo unspecified),13.9% (inactive)
23,Clc1ccc(Nc2nc(-c3cccs3)cs2)nc1,99.5% (active)
24,O=C(O)CC12CC3CC(C1)CC(n1ncc(NCc4ccc(F)cc4)c(Cl)c1=O)(C3)C2,-5.94% (inactive)
